Data: ChEMBL document CHEMBL4513146, “CO-ADD screening of Karazin Kharkiv National University (Ukraine) compounds”
Entries with a potency or affinity are not part of this list.

tested on: Escherichia coli; conditions: Concentration 32 ug.mL-1;; ASSAY_TEST Inhibition of Bacterial Growth; detection method Absorption (OD600); MEDIA CAMHB; plate type 384well; NBS; CORNING #3640; time 18 hr

Point of comparison: `O=C(Cn1nc2c(Sc3ccccc3)nccn2c1=O)Nc1cc(F)ccc1F`, Inhibition -13.52%. Against it:
- CCOc1ccccc1CNC(=O)CCc1nnc2ccc(-c3ccccc3)nn12 — higher, -2.56%
- Cc1ccc(Cn2c(=O)c3ccccc3n3c(=O)n(CC(=O)Nc4ccc5c(c4)OCCO5)nc23)cc1 — higher, 1.04%
- Cc1[nH]c2ccccc2c1C(=O)CSc1nnc2c(=O)n(-c3ccccc3)ccn12 — higher, -0.61%
- CCOc1ccc(-n2ccn3c(SC(C)C(=O)Nc4cc(OC)cc(OC)c4)nnc3c2=O)cc1 (stereo not given) — higher, 2.97%
- Cc1ccc(CN(c2ccc(F)cc2)S(=O)(=O)c2ccc3nnc(C)n3c2)cc1 — lower, -18.59%
- O=c1n(Cc2cccc(C(F)(F)F)c2)nc2c(S(=O)(=O)N3CCCCCC3)cccn12 — higher, -7.6%
- CCCn1c(=O)c2sccc2n2c(=O)n(CC(=O)c3cc(C)ccc3C)nc12 — higher, 0.58%
- Cc1cc(C)cc(Nc2nc(C)cc3nn(CC(=O)N(C)c4cccc(C)c4)c(=O)n23)c1 — higher, -3.82%
- CCc1nnc2c(S(=O)(=O)N(Cc3cccc(OC)c3)c3cccc(C)c3)cccn12 — higher, -1.22%
- O=C(CSc1nnc2ccc(C(=O)Nc3cccc(F)c3)cn12)Nc1ccc(F)c(F)c1 — higher, 1.09%
- CC(C)c1nnc2c(SCC(=O)Nc3ccc4c(c3)OCO4)nc3ccccc3n12 — higher, -6.38%
- Cc1ccc(CN(c2cccc(F)c2)S(=O)(=O)c2ccc3nnc(C)n3c2)cc1 — lower, -15.84%
- COc1cccc(-n2ccn3c(SCC(=O)Nc4ccc(OC)c(OC)c4)nnc3c2=O)c1 — higher, -2.6%
- COc1cccc(-n2ccn3c(SCC(=O)c4ccc(F)cc4)nnc3c2=O)c1 — higher, -3.39%
- O=C(Cn1nc2c(Oc3ccc(Cl)cc3)nccn2c1=O)Nc1ccc2c(c1)OCO2 — higher, -7%
- O=C(Cn1nc2ccc(C(=O)NCc3ccccc3)cn2c1=O)Nc1ccc(Br)cc1 — higher, -7.68%
- O=c1c2sccc2n2c(=O)n(Cc3cccc(Br)c3)nc2n1Cc1cccs1 — lower, -23.42%
- CCC(Sc1nnc2c(=O)n(-c3cccc(OC)c3)ccn12)C(=O)Nc1cc(OC)cc(OC)c1 (stereo not given) — higher, -6.26%
- O=C(Cn1nc2c(SCc3ccc(Cl)cc3)nccn2c1=O)Nc1ccccc1F — higher, -0.33%
- Cc1cc(NC(=O)Cn2nc3ccc(SC(C)(C)C)nn3c2=O)ccc1Br — higher, -5.34%
- COc1ccc(N(Cc2cccc(C)c2)S(=O)(=O)c2ccc3nnc(C)n3c2)cc1 — higher, -2.14%
- Cc1cc(C)cc(Oc2nccn3c(=O)n(CC(=O)Nc4cccc(Cl)c4)nc23)c1 — higher, -3.44%
- COc1ccccc1NC(=O)Cn1nc2c3c4c(sc3ncn2c1=O)CCCC4 — higher, -4.22%
- O=c1c2sccc2n2c(=O)n(Cc3cccc(F)c3)nc2n1Cc1cccs1 — higher, -12.16%
- CSc1cccc(NC(=O)Cn2nc3ccc(C(=O)NCc4ccccc4)cn3c2=O)c1 — higher, -2.4%
- COc1ccc(NC(=O)Cn2nc3ccc(SC(C)(C)C)nn3c2=O)cc1Cl — higher, -6.93%
- CC(C)c1ccc(NC(=O)CSc2nnc3c(=O)n(-c4ccccc4)ccn23)cc1 — higher, -7.12%
- Cc1nnc2c(SCC(=O)Nc3ccc(F)cc3F)nc3ccccc3n12 — higher, 2.93%
- O=C(CSc1nnc2c(=O)n(-c3cccc(F)c3)ccn12)c1ccc(F)cc1 — higher, 1.51%
- CC(C)NC(=O)Cn1nc2nc(Nc3ccc(F)cc3)ccn2c1=O — higher, -2.64%
- Cc1ccc(-c2cc3c4nn(CC(=O)Nc5c(C)cccc5C)c(=O)n4ccn3n2)cc1 — higher, 0.29%
- CCOc1ccc(C(=O)CSc2nnc3c(=O)n(-c4ccc(C)c(C)c4)ccn23)cc1 — higher, -11.39%
- O=C(Cn1nc2n(CCc3ccccc3)c(=O)c3ccccc3n2c1=O)Nc1ccc2c(c1)OCO2 — higher, -8.34%
- O=C(CSc1nnc2c(=O)n(-c3ccc(F)cc3)ccn12)c1ccccc1Cl — higher, -2.26%
- O=C(Cn1nc2c3cc(-c4ccc(Cl)cc4)nn3ccn2c1=O)Nc1ccc(F)cc1 — higher, 4.85%
- COc1ccc(N2CCN(C(=O)Cn3nc4c(Oc5cccc(C)c5C)nccn4c3=O)CC2)cc1 — higher, -1.11%
- C=Cc1ccc(CSc2nnc3c(=O)n(-c4cccc(OC)c4)ccn23)cc1 — higher, -3.1%
- CCc1nnc2c(S(=O)(=O)N(Cc3ccccc3C)c3ccc(C(C)C)cc3)cccn12 — higher, -8.12%
- CC(C)c1ccc(CNC(=O)CCc2nnc3c(N4CCCCC4)nc4ccccc4n23)cc1 — higher, -5.19%
